The target in experiment [1] is Phosphoglycerate kinase, glycosomal (Trypanosoma brucei brucei) (UniProt P07378). The experiment can be described thus: qHTS Validation Assay to Find Inhibitors of Phosphoglycerate Kinase (AID 504547).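 Further: control wells lack PGK and mark full inhibition.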 Summed up: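 Inhibition of the enzyme is judged by a Kinase-Glo Plus luminescent signal following a one-hour incubation at room temperature. Because 1,3-BPG is unstable, it is made in situ by GAPDH at 100nM final; no-PGK wells define the baseline.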
A general note: Quantitative high-throughput screening tests each substance at several concentrations.

Experiment [2] deals with phosphoglycerate mutase (Leishmania major) (UniProt Q4Q090). The experiment can be described thus: qHTS Validation Assay to Find Inhibitors of Phosphoglycerate Mutase (AID 504548). Further: series mostly up to about 58 µM; on the % scale 0 is the no-effect control and ±100 the full control effect. Summed up:
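Lm PGAM 1.25nM final; 100 mM TEA pH 7.6, 5 mM MgCl2, 0.01% Tween-20; 45 min RT; Kinase-GloPlus, 10 min; end-point luminescence. Enzyme-free wells as negative controls.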

In experiment [3] the target is Ubiquitin carboxyl-terminal hydrolase 1 (Homo sapiens) (UniProt O94782). Nature of the experiment: Inhibitors of USP1/UAF1: Pilot qHTS (AID 504865).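 Further: rhodamine fluorescence freed from ubiquitin-rhodamine substrate followed over time; top concentration of the series differs between compounds; on the % scale 0 is the no-effect control and ±100 the full control effect; nearly all actives have a fitted effect of over 35% in size.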 In outline: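 USP1/UAF1 complex (1nM) preincubated with compound 15 min at room temperature, then Ub-Rho substrate (150nM final) added. Fluorescence read kinetically at 480/540 nm, 6 reads every 60 seconds. Buffer: 50mM HEPES pH 7.8, 0.5mM EDTA, 0.1 mg/ml BSA, 1mM TCEP, 0.01% Tween-20.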
Chain of Ubiquitin carboxyl-terminal hydrolase 1 (Homo sapiens) (O94782 whole entry, looked up): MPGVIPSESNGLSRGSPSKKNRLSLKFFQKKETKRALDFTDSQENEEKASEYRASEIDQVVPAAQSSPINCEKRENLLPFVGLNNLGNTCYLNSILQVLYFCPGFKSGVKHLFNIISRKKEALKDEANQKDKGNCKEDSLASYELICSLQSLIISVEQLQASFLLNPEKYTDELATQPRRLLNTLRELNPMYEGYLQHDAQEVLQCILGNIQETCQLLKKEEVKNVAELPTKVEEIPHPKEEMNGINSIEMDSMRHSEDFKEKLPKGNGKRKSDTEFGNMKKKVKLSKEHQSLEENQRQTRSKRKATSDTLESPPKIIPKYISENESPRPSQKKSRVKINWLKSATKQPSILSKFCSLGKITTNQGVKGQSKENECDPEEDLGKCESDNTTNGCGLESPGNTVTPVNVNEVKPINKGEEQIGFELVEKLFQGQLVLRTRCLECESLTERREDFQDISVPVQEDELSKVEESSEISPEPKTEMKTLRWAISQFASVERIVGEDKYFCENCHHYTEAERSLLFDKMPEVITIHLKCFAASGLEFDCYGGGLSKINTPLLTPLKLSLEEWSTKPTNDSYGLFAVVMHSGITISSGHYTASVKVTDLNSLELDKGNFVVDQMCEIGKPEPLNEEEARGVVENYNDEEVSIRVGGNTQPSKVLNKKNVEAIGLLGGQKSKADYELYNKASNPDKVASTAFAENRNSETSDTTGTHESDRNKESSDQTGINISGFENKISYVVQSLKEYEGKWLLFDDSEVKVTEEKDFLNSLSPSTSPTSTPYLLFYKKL

Experiment [4] has as its target Voltage-gated inwardly rectifying potassium channel KCNH2 (Homo sapiens) (UniProt Q12809). Nature of the experiment: qHTS Assay for Small Molecule Inhibitors of the Human hERG Channel Activity (AID 588834).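 Further: potency means the concentration at half of the fitted maximal effect; lower thallium flux fluorescence means stronger hERG block; nearly all actives have a fitted effect of over 50% in size.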 Summed up: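 U2OS cells transduced with hERG via BacMam (MOI ~100), plated 2000/well, loaded with FluxOR thallium dye, compound ~10 min, then stimulation buffer; fluorescence decrease read kinetically; AC50 from Hill fits.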

In experiment [5] the target is Glutaminase kidney isoform, mitochondrial (Homo sapiens) (UniProt O94925). Nature of the experiment: qHTS for Inhibitors of Glutaminase (GLS): LOPAC Validation (AID 624146).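 Further: glutamate product detected by oxidase and peroxidase coupled Amplex red fluorescence gain; series mostly up to about 46 µM; on the % scale 0 is the no-effect control and ±100 the full control effect; nearly all actives have a fitted effect of over 60% in size.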 In outline:
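Human kidney-isoform GLS in 45 mM KH2PO4 pH 8.2, 0.02% Tween-20, with compound, started with 1mM L-Glutamine (added stock). Glutamate oxidase/HRP/Amplex red coupled fluorescence read at start and after 30 min at RT.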

Experiment [6] is described as follows: qHTS of Trypanosoma Brucei Inhibitors: LOPAC Validation (AID 624147). Further: 0% is about no effect. Summed up:
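ADP (130 uM final) triggers the TbPYK reaction after compound addition; incubation is 45 min at room temperature. Kinase-Glo Plus is then added and luminescence imaged. Normalized data are fitted to concentration-effect curves.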

Experiment [7] concerns the target Glucagon-like peptide 1 receptor (Homo sapiens) (UniProt P43220). The experiment can be described thus: qHTS of GLP-1 Receptor Agonists: LOPAC Validation (AID 624148).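 Further: luminescence from a luciferase reporter switched on by cAMP; 0% is about no effect; higher luminescence signal means agonism.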 Summed up: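 Agonism scored as increased luciferase luminescence driven by cAMP in HEK293 clones carrying GLP-1R. Cells settled 12 hours, received compound for 4-6 hr at 37 deg C, 5% CO2, and were read after 12 min detection reagent at RT.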

A short description of experiment [8]: qHTS of Nrf2 Activators: LOPAC Validation (AID 624149). Further: 0% is about no effect. In outline: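 AREc32 cells carrying an ARE-driven firefly luciferase were grown overnight in OPTI-MEM with 5% FBS, then exposed to compounds for 24 hr at 37 deg C. Luciferase signal was read after 30 min with Steady-Glo at RT.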
Experiment [9] in a line: HTS Assay for Allosteric Antagonists of the Human D2 Dopamine Receptor: Hit Validation in HTRF (AID 624455).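 Further: stable D1 dopamine receptor cell line scored for blocking the D1 response; on the % scale 0 is the no-effect control and ±100 the full control effect.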 Summed up: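 Hits were examined in an HTRF assay using cells stably expressing the D1 dopamine receptor, scoring inhibition of the D1-mediated response. The preceding primary screen tracked calcium flux after an EC80 dopamine addition in force-coupled, inducible Hek293 Trex D2 cells.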
On the technique in general: In TR-FRET formats the signal depends on donor and acceptor labels being close together.

For experiment [10], the target named is Hexokinase-4 (Homo sapiens) + Glucokinase regulatory protein (Homo sapiens) (UniProt P35557+Q14397). The experiment can be described thus: qHTS assay for inhibitors of recombinant human GCK-GKRP interaction: Diaphorase-coupled assay (AID 743205). Summed up: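 GST-GCK (10 nM) with FLAG-GKRP (10 nM), 5 mM glucose and 0.4 mM ATP in pH 7.6 Hepes; compounds preincubated 20 min with substrate. G6PDH/diaphorase coupling converts resazurin to resorufin, read kinetically (ex 525/em 590 nm) for 30 min.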
Chain of Hexokinase-4 (Homo sapiens) + Glucokinase regulatory protein (Homo sapiens) (P35557 whole entry, looked up): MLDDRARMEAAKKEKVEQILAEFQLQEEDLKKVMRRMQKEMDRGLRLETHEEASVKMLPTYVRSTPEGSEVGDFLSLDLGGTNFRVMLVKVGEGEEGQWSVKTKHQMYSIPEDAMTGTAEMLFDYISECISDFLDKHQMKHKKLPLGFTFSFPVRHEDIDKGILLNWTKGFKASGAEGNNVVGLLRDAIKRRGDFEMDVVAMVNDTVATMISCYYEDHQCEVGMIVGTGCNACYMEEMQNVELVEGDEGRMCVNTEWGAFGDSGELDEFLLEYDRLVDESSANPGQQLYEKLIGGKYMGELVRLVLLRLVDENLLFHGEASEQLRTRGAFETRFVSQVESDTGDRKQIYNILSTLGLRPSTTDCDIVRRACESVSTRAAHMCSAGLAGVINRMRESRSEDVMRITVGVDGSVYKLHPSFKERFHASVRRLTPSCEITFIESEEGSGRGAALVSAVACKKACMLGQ
Chain of Hexokinase-4 (Homo sapiens) + Glucokinase regulatory protein (Homo sapiens) (Q14397 whole entry, looked up): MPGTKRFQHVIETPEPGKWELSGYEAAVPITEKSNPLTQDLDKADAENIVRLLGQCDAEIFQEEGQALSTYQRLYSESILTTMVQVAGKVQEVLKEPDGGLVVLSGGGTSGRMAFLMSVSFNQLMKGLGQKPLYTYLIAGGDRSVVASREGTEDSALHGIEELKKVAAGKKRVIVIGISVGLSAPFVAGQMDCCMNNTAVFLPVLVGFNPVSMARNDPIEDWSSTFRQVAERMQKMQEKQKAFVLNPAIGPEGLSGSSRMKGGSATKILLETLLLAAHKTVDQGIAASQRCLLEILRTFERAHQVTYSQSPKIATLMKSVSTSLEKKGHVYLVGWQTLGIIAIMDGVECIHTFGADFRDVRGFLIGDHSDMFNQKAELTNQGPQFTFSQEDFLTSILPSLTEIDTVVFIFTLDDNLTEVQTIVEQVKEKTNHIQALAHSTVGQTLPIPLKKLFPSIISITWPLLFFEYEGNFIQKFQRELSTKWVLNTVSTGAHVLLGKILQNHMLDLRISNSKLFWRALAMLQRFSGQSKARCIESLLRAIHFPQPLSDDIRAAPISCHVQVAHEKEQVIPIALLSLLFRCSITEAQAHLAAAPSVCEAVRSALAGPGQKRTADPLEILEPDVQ

A short description of experiment [11]: qHTS Assay for Identifying Gametocytocidal Compounds (AID 743244).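 Further: on the % scale 0 is the no-effect control and ±100 the full control effect; actives lower the fluorescent signal which means gametocytes are killed.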 Particulars: P. falciparum 3D7 stage III-V gametocytes, alamarBlue, 72 h; max response: stronger effect = lower value. Summed up:
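Viability read-out was resazurin reduction (alamarBlue, 24 h) measured at Ex 525/Em 598 nm. Beforehand, late-stage (III-V) 3D7 P. falciparum gametocytes at 20,000 cells/well were incubated with compound 72 h at 37C under 5% CO2.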

The nature of experiment [12]: Natriuretic polypeptide receptor (hNpr1) antagonism - Pilot counterscreen GloSensor control cell line (AID 1347045; calls by dose curve; further: series mostly up to about 38 µM; on the % scale 0 is the no-effect control and ±100 the full control effect). Summed up:
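HEK293 cells carrying the GloSensor cGMP sensor (GIP/pGS-40F) were loaded with 2% GloSensor reagent for 2 h, exposed to compounds for 30 min, and then stimulated with 50 uM sodium nitroprusside for 20 min at room temperature.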

Experiment [13] has as its target Atrial natriuretic peptide receptor 1 (Homo sapiens) (UniProt P16066). Nature of the experiment: Natriuretic polypeptide receptor (hNpr1) antagonism - Pilot screen (AID 1347049; calls by dose curve;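 further: agonist-evoked cGMP luminescence read 20 min after hNppA addition; series mostly up to about 58 µM; on the % scale 0 is the no-effect control and ±100 the full control effect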). In outline:
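Readout is cGMP-driven firefly luciferase luminescence in HEK293 cells carrying hNpr1 and a PDE5-domain GloSensor, read before and 20 min after 0.1 nM hNppA stimulation. Cells had 2% substrate reagent for 2 h and test compound for 30 min.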

The target of experiment [14] is Atrial natriuretic peptide receptor 2 (Homo sapiens) (UniProt P20594). Nature of the experiment: Natriuretic polypeptide receptor (hNpr2) antagonism - Pilot subtype selectivity assay (AID 1347050; calls by dose curve; further: on the % scale 0 is the no-effect control and ±100 the full control effect). Summed up: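 Pilot selectivity screen against hNpr2: HEK293 cGMP-sensor cells are treated with LOPAC1280 compounds, then with hNppC peptide at 1 nM final. The cGMP-driven luminescence change over 20 min at room temperature is the read-out.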

The target in experiment [15] is Parathyroid hormone/parathyroid hormone-related peptide receptor (Homo sapiens) (UniProt Q03431). Nature of the experiment: qHTS for PTHR1 Agonists: Optimization Screen against the NCGC LOPAC library (AID 1347079).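 Further: GloSensor cAMP luminescence in HEK-293 GP2 cells expressing human PTHR1 with IBMX; 0% is about no effect.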 In outline:
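Compounds were tested across a qHTS titration. PTHR1-expressing GP2 cells report cAMP rises via GloSensor luminescence after 1 hr compound exposure at 37C with IBMX present.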

Experiment [16] has as its system Zika virus NS2B-NS3 protease. Nature of the experiment: Primary screen GU AMC qHTS for Zika virus inhibitors (AID 1347154).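 Further: 0% = no-inhibitor control and -100% = no-enzyme control; nearly all actives have a fitted effect of over 70% in size.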 Summed up:
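Fluorogenic AMC-substrate cleavage by noncovalent NS2B-NS3 protease complex (25 nM, pH 8.0 Tris buffer with Tween 20) followed for 15 minutes at room temperature (~20% conversion). Percent inhibition from ex340/em450 signal change, fitted by 4-parameter Hill equation.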

Experiment [17] is described as follows: Validation qHTS assay for inhibitors of Activation Induced Cytidine Deaminase (AID): UDG Counterscreen signal (AID 1347427). Further: 0% is about no effect. Summed up: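 Counterscreen read of UDG activity (2 U/mL, 4/3x) in the FRET deamination format with AID (1 uM, 4/3x), DJC20/DJC23 substrates (250 nM, 4x), 4 h at room temperature. NaOH stop, fluorescence at 560 ex/665 em.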
The target of experiment [18] is Single-stranded DNA cytosine deaminase (Homo sapiens) (UniProt Q9GZX7). Nature of the experiment: Validation qHTS assay for inhibitors of Activation Induced Cytidine Deaminase (AID): AID signal (AID 1347429). Further: on the % scale 0 is the no-effect control and ±100 the full control effect. In outline:
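AID and UDG were combined and compounds added at final up to 114 uM, then DJC20/DJC23 FRET substrate was added for 4 hr at room temperature. NaOH was then added for 30 min before fluorescence was read at 540/590 nm.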

A number with no mark means an inactive call. Results filed as inconclusive are left out. The source made the active and inactive calls. Unless noted, the call rests on the fitted dose curve; in most records, active means well fitted curve in the direction sought with a large enough effect; inconclusive means small, poorly fitted or top-dose-only effect, or another doubt; inactive means no such curve, though single readings can be large; an effect the other way counts as inactive or inconclusive.

Chain of Voltage-gated inwardly rectifying potassium channel KCNH2 (Homo sapiens) (Q12809 whole entry, looked up): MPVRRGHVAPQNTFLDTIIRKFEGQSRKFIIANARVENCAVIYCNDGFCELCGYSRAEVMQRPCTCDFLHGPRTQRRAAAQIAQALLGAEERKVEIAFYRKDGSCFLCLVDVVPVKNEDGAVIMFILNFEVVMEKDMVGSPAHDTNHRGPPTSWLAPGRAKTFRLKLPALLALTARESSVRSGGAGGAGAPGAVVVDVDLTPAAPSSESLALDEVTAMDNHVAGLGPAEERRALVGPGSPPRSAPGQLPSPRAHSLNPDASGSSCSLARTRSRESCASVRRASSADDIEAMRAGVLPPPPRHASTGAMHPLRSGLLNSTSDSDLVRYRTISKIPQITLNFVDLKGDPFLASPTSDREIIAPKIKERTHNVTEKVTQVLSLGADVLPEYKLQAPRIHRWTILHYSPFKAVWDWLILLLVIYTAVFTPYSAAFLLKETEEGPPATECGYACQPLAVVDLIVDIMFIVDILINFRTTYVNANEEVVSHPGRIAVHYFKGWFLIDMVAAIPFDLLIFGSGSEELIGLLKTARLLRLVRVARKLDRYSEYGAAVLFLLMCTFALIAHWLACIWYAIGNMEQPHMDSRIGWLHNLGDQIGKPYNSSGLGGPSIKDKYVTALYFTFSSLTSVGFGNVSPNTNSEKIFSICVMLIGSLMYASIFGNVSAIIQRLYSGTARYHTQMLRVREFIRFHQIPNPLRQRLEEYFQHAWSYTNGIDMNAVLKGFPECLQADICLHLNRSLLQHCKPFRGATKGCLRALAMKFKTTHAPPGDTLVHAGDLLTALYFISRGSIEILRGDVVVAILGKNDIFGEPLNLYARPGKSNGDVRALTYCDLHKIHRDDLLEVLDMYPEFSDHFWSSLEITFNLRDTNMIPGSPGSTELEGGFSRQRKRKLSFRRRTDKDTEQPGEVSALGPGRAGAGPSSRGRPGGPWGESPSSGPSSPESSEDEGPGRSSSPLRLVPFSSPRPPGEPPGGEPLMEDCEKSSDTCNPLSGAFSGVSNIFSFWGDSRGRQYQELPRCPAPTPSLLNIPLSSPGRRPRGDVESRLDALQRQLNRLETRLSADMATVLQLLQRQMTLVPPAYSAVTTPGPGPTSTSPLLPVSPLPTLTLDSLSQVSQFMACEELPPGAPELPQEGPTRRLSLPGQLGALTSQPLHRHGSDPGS
Chain of Atrial natriuretic peptide receptor 1 (Homo sapiens) (P16066 whole entry, looked up): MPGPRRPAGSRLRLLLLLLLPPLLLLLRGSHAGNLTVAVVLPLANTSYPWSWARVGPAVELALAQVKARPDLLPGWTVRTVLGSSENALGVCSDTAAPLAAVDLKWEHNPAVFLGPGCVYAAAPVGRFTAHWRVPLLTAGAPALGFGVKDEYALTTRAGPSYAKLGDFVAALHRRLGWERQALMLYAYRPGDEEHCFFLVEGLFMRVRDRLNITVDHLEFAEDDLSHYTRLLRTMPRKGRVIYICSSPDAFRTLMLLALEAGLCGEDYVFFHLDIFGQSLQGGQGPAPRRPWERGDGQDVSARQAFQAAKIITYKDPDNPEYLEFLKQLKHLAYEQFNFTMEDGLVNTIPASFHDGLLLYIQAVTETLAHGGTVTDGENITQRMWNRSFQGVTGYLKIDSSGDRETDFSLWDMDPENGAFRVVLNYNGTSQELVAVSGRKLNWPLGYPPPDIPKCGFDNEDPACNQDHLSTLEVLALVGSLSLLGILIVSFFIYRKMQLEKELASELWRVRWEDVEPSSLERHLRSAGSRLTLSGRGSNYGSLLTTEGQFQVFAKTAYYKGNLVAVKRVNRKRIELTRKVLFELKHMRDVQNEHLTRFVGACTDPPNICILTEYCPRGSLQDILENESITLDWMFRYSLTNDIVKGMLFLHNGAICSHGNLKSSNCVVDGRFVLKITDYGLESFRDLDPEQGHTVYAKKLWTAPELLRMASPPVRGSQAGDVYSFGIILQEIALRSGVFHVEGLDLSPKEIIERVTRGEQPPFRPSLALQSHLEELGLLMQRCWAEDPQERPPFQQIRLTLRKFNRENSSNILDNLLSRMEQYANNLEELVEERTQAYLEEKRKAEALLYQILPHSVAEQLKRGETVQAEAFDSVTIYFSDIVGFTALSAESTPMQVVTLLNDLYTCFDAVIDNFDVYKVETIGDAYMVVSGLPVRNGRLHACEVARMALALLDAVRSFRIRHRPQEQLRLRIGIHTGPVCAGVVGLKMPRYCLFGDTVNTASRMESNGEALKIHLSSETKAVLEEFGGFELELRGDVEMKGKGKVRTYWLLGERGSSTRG
Chain of phosphoglycerate mutase (Leishmania major) (Q4Q090 1-553): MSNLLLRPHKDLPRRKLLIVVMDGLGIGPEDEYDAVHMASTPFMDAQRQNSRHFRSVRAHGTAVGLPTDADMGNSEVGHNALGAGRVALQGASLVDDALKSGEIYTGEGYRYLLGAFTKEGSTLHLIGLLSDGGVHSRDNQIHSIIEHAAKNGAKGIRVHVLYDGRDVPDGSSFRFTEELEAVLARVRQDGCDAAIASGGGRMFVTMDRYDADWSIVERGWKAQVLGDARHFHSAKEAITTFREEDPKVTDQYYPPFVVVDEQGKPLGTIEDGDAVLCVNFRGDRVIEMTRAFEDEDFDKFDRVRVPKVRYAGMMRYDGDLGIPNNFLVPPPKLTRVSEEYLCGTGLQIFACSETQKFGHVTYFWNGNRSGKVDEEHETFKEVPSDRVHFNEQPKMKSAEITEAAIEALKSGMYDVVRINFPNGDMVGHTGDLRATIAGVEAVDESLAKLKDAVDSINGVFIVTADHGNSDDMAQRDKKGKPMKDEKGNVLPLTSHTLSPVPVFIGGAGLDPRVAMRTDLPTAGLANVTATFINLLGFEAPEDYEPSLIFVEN
Chain of Single-stranded DNA cytosine deaminase (Homo sapiens) (Q9GZX7 whole entry, looked up): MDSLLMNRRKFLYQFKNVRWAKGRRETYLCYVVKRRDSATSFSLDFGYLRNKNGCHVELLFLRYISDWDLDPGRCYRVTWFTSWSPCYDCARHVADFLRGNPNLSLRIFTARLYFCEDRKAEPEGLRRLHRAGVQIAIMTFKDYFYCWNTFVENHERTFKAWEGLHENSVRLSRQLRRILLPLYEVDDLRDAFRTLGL

In the case of `C1CCC(N=C(NC23CC4CC(CC(C4)C2)C3)N2CCOCC2)CC1`, the Potency entry in experiment [1], in experiment [3], in experiment [5], in [12], in experiment [13] and in experiment [14] was “inactive” in each case. Besides, the Potency result in experiment [16] and in experiment [18] was “inactive” throughout. The compound was classed as inactive in [2], in experiment [6], in experiment [7], in [8], in experiment [9] and in [10]. Also, the outcome in experiment [15] and in [17] was inactive. Moreover, the Potency in [4] is 11.2 µM (active). In addition, the max response in [11] was 10.5%.

These data come from PubChem BioAssay (NCATS).
